# An excerpt weighted towards active compounds, which were near 2.6% of everything screened.
# FH mod: Identification of activators of human fumarate hydratase by quantitative high-throughput screening. Potency, µM (titrated, usually from 79.9 µM), for inactives: top-dose activity change, negative = inhibition, most hits filed as inhibitors. 0.22% of 54,000 active. Fumarate hydratase, mitochondrial (Homo sapiens), P07954. FH coupled MDH/diaphorase resazurin fluorescence, 15 min; further: potency means the concentration at half of the fitted maximal effect; on the % scale 0 is the no-effect control and ±100 the full control effect; the screen sought activators but most active calls are inhibition curves; nearly all actives have a fitted effect of over 45% in size
# Target sequence (P07954 whole entry, looked up): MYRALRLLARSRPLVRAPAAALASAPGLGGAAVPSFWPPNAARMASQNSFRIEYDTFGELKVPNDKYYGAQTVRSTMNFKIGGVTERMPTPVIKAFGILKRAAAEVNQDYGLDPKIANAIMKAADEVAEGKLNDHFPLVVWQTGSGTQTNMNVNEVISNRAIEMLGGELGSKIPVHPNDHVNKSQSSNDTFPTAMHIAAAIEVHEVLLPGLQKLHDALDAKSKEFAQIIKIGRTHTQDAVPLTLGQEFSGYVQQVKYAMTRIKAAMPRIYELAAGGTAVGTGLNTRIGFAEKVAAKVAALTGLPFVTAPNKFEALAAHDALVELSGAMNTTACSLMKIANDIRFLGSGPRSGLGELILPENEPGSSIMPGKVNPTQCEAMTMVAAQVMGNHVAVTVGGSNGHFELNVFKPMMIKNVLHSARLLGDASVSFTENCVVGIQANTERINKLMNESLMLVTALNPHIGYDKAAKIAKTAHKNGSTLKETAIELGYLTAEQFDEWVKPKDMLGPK
# HTT-AS promoter: activators of huntingtin-antisense promoter activity; HEK293 HTT-AS promoter firefly luciferase reporter, 24 h; response scale: percent change from vehicle, -100% = no light; Potency, µM (top dose mostly 57.5 µM), without a hit: top-dose activity change, positive = activation, hits mostly activators; 0.24% of 48,000 active; AID 1508624; further: potency means the concentration at half of the fitted maximal effect; nearly all actives have a fitted effect of over 55% in size
#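 Firefly luciferase readout (Dual-Glo, 10 min RT) after 24 h, 37 °C compound exposure (final up to 57.5 uM) of HEK293 reporter cells cultured 24 h beforehand; PTC124 at 50 uM final as control inhibitor; activity scaled vehicle 0%, zero RLU -100%.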
# NTMT1 inhibitor: NTMT1 methyltransferase inhibition; Q9BV86; NTMT1 MTase-Glo SAH luminescence, purified enzyme; Potency, µM (series often up to 114 µM), without a hit: at the highest dose activity change, negative = inhibition, most hits filed as inhibitors; 2.5% of 59,000 active; AID 1645870;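 further: potency means the concentration at half of the fitted maximal effect; plate controls were DMSO vehicle for no effect and no enzyme for full effect; nearly all actives have a fitted effect of over 65% in size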
# Target sequence (Q9BV86 whole entry, looked up): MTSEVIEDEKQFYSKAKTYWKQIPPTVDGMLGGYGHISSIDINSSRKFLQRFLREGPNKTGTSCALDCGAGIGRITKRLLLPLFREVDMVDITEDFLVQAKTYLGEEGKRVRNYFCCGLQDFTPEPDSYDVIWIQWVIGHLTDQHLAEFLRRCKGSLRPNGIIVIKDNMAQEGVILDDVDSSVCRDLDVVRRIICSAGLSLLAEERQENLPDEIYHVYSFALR
# HTT prom inh: inhibits huntingtin promoter activity. 0.93% of 48,000 active. Potency, µM (series often up to 57.5 µM), inactives show at the top dose activity change, negative = inhibition, usual class: inhibitors. HEK293 HTT promoter firefly luciferase reporter, 24 h. AID 1508623; further: potency means the concentration at half of the fitted maximal effect; nearly all actives have a fitted effect of over 50% in size
#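 HEK293 cells carrying firefly luciferase reporters were seeded at 2,500 per well in Opti-MEM and cultured for 24 h. They were then treated with compounds at up to 57.5 uM final for 24 h at 37 degrees C before Dual-Glo luminescence readout.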
# Sfp qHTS opt: Sfp PPTase inhibition, chemistry optimization. AID 540350. shares compounds with NTMT1 inhibitor. 78% of 230 active. Potency, µM (doses to about 114 µM), inactives show at the highest dose activity change, negative = inhibition, actives largely listed as inhibitors. purified Sfp PPTase enzyme activity, qHTS
# Bsub HM489 growth: reduces growth of B. subtilis HM489 strain | 50% of 220 active | Potency, µM (series often up to 114 µM), inactives show at the highest dose activity change, negative = inhibition, usual class: inhibitors | shares compounds with NTMT1 inhibitor | AID 540353 | B. subtilis HM489 (acpS-) growth, BacTiter-Glo, 5 h
# Sfp PPTase gel: inhibitors of Bacillus subtilis Sfp PPTase, gel-based followup | Potency, µM (titrated, usually from 250 µM), for inactives: at the highest dose activity change, negative = inhibition, usual class: inhibitors | 54% of 220 active | shares compounds with NTMT1 inhibitor | AID 540355 | purified Sfp PPTase, gel-based product detection
# Sfp gel: Sfp phosphopantetheinyl transferase inhibition, gel detection | purified Sfp PPTase, gel-based product detection | shares compounds with NTMT1 inhibitor | AID 602362 | Potency, µM (highest dose often 250 µM), for inactives: top-dose activity change, negative = inhibition, most hits filed as inhibitors | 90% of 45 active
# Sfp inh SAR2: inhibits B. subtilis Sfp PPTase in second SAR round | shares compounds with NTMT1 inhibitor | purified Sfp enzyme, PPTase activity, qHTS | Potency, µM (highest dose often 57.1 µM), for inactives: top-dose activity change, negative = inhibition, hits mostly inhibitors | 87% of 230 active
# hGST A1-1 inh: counter-screen for Sfp PPTase inhibitors: hGST A1-1 inhibition; Potency, µM (top dose mostly 114 µM), inactives show top-dose activity change, negative = inhibition, actives largely listed as inhibitors; hGST A1-1 enzyme activity counter-screen, qHTS; 55 tested, under 10 active; shares compounds with NTMT1 inhibitor
# HSD17B4 inh: counter-screen for HPGD inhibitors: human HSD17B4 inhibition; shares compounds with NTMT1 inhibitor; purified HSD17B4, estradiol/NAD+, NADH fluorescence; Potency, µM (doses to about 57.1 µM), for the others: at the highest dose activity change, negative = inhibition, usual class: inhibitors; 10% of 230 active
# ALDH1A1 inh: ALDH1A1 (human) inhibition, HPGD counter-screen. shares compounds with NTMT1 inhibitor. recombinant ALDH1A1, NADH fluorescence, propionaldehyde/NAD+. Potency, µM (series often up to 57.1 µM), for the others: at the top dose activity change, negative = inhibition, hits mostly inhibitors. 93% of 230 active
# The depositor's hits bear a star; ? = inconclusive; · = no result shown; ! = repeats disagree; [ ] = remark or other dose. The call rests on the fitted dose curve; in most records, active means well fitted curve in the direction sought with a large enough effect; inconclusive means small, poorly fitted or top-dose-only effect, or another doubt; inactive means no such curve, though single readings can be large; an effect the other way counts as inactive or inconclusive.
SMILES,FH mod,HTT-AS promoter,NTMT1 inhibitor,HTT prom inh,Sfp qHTS opt,Bsub HM489 growth,Sfp PPTase gel,Sfp inh SAR2,HSD17B4 inh,ALDH1A1 inh,others
NC(Cc1c[nH]c2ccccc12)C(=O)NC(CCC(=O)O)C(=O)O (configuration not stated),6%,·,2%[57.5 µM],·,·,·,·,·,·,·,
CC(C)(C)c1ccc(-n2cnc3cc(C(=O)N4CCCCC4)ccc32)cc1,·,·,21%,·,·,·,·,·,·,·,
O=c1[nH]nc(Sc2ncc([N+](=O)[O-])s2)n1-c1ccc2c(c1)OCCO2,11%[53.3 µM],-95%,4.3µM*!,?,·,·,·,·,·,·,
Cc1cc(C)nc(NC(=S)N2CCN(c3cccc(S(C)(=O)=O)c3)CC2)c1,·,·,?,·,4.7µM*,15%,16µM*,2.9µM*,-25%,15µM*,
Cc1ccnc(NC(=S)N2CCN(c3cccc(C(F)(F)F)c3)C[C@@H]2C)c1,·,·,·,·,5.9µM*,47µM*,?,11µM*,6%,24µM*,
Cn1c2ccc(F)cc2c2c(C(=O)N3CCCC3)cn(-c3ccccc3)c(=O)c21,0%,·,-6%[57.5 µM],·,·,·,·,·,·,·,
O=c1c2oc3ccccc3c2n(Cc2ccccc2)c(=O)n1Cc1ccco1,-17%,-16%,89µM*,-10%,·,·,·,·,·,·,
CCNC(=O)CCC/C=C\C[C@@H]1[C@@H](/C=C/C(O)CCc2ccccc2)[C@@H](O)C[C@@H]1O (some centres not stated),4%,·,2%[57.5 µM],·,·,·,·,·,·,·,
COc1cccc(NC(=S)N2CCN(c3cc(Cl)cc(Cl)c3)CC2)n1,·,·,?,·,?,-2%,?,?,10%,8.6µM*,Sfp gel=1%;hGST A1-1 inh=1.9µM*
Cc1ccnc(NC(=S)N2CCN(c3cccc(C(F)(F)F)n3)CC2)c1,·,·,?,·,1.5µM*,30µM*,7.9µM*,0.73µM*,-26%,22µM*,
Cc1ccccc1C(=O)N1CCc2cc(-n3cc(NC(=O)Cc4ccccc4)cn3)ccc21,·,·,4%,·,·,·,·,·,·,·,
S=C(Nc1cc(Cl)ccn1)N1CCN(c2cc(Cl)cc(Cl)c2)CC1,·,·,·,·,37µM*,11µM*,-59%,18µM*,12%,27µM*,
FC(F)(F)c1cccc(N2CCN(C(=S)Nc3ccc4ccccc4n3)CC2)c1,·,·,·,·,5.9µM*,?,0.32µM*,10µM*,-23%,6.8µM*,
O=C1CCCC2=C1C(c1[nH]ncc1Cl)N=C(c1nc3ccccc3o1)N2 (configuration not stated),·,·,6%,·,·,·,·,·,·,·,
CCN1CCN(c2ncnc3c2cnn3-c2cc(Cl)ccc2C)CC1,-14%,-11%,-22%,-21%,·,·,·,·,·,·,
Cc1cc(NS(=O)(=O)c2ccc(NC(=O)Cc3ccc(Cl)cc3)cc2)no1,·,·,10%[57.5 µM],·,·,·,·,·,·,·,
Cc1noc2ncnc(N3CCN(c4cccc(C(F)(F)F)c4)CC3)c12,0%,-45%,8%,?,·,·,·,·,·,·,
O=C1Nc2ccccc2/C1=C\c1ccc(O)cc1,·,·,-18%,·,·,·,·,·,·,·,
COc1ccc(C(=O)Nc2ccc(N3CCN(c4ccccc4)CC3)c(C(=O)O)c2)cc1,-14%,24%,18%,-16%,·,·,·,·,·,·,
Cc1cc(C)nc(NC(=S)N2CCN(Cc3cccc4ccccc34)CC2)c1,·,·,?,·,4.7µM*,?,10µM*,8.1µM*,-11%,22µM*,
Cc1cc(C)nc(NC(=S)N2CCN(Cc3cccc(C(F)(F)F)c3)CC2)c1,·,·,·,·,6.6µM*,?,?,11µM*,-15%,12µM*,
CC(C)(O)c1ccn2c(-c3ccc(F)c(-c4ccc(F)cc4C#N)c3)cnc2c1F,2%,·,-5%[57.5 µM],·,·,·,·,·,·,·,
C/C=C(\C)C(=O)OC[C@H]1O[C@@H](O[C@H]2[C@@H](O[C@H]3O[C@H](COC(=O)/C(C)=C/C)[C@@H](O)[C@H](O)[C@H]3O[C@@H]3O[C@H](CO)[C@@H](O)[C@H](OC(=O)/C(C)=C/C)[C@H]3O)O[C@H](COC(=O)/C(C)=C/C)[C@@H](O)[C@@H]2O)[C@H](O)[C@@H](O)[C@@H]1O,7%[20.6 µM],·,4%[12.6 µM],·,·,·,·,·,·,·,
C=C1C(=O)OC2CC3(C)C(O)C(=O)C=C(C)C3CC12 (configuration not stated),-18%,·,-16%[57.5 µM],·,·,·,·,·,·,·,
Cc1cccc(/C=C(\C#N)c2nc3ccccc3c(=O)[nH]2)c1,-8%,-17%,16%,-5%,·,·,·,·,·,·,
SMILES,FH mod,HTT-AS promoter,NTMT1 inhibitor,HTT prom inh,Sfp qHTS opt,Bsub HM489 growth,Sfp PPTase gel,Sfp inh SAR2,HSD17B4 inh,ALDH1A1 inh,others
COc1ccc(C#Cc2ccc(C(=O)N3CCC[C@@H](O)C3)c(F)c2)cc1,-14%,·,-27%[57.5 µM],·,·,·,·,·,·,·,
Cc1ccnc(NC(=S)N2CCCc3ccc(C(F)(F)F)cc32)c1,·,·,-6%,·,3%,?,0%,?,?,27µM*,Sfp gel=-2%;hGST A1-1 inh=?
Cc1cc(C)nc(Nc2nnc(N3CCN(c4cccc(C(F)(F)F)c4)CC3)s2)c1,·,·,6%[57.5 µM],·,?,42µM*,-20%,14µM*,-20%,22µM*,
Cc1cc(C)nc(/N=C(\NC#N)N2CCN(c3cccc(C(F)(F)F)c3)CC2)c1,·,·,3%,·,?,42µM*,?,?,-9%,24µM*,
Cc1cc(N(C)S(=O)(=O)c2ccc(NC(=O)Cc3ccc(Cl)c(Cl)c3)cc2)no1,·,·,0%[57.5 µM],·,·,·,·,·,·,·,
CCOc1ccc(C(=O)Nc2c(C(=O)c3ccccc3)oc3ccccc23)cc1,11%,-2%,5%,12%,·,·,·,·,·,·,

# Screening data deposited in PubChem by National Center for Advancing Translational Sciences (NCATS).
